Compound activity from PubChem BioAssay.
Rows were chosen to be rich in hits. Some 3.1% of all compounds tested hit in one or more screens of this group.
FAS TE block: FAS thioesterase (human) inhibition; P49327; recombinant FAS-TE, OMFH fluorogenic substrate, fluorescence endpoint; inhibition, % at 15 µM; 0.67% of 360,000 active;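 active = compounds whose normalised, plate-corrected inhibition of enzyme fluorescence in the single-dose primary screen is 50% or more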;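 also: 0% = DMSO with enzyme and 100% = substrate without enzyme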
Target sequence (P49327 whole entry, looked up): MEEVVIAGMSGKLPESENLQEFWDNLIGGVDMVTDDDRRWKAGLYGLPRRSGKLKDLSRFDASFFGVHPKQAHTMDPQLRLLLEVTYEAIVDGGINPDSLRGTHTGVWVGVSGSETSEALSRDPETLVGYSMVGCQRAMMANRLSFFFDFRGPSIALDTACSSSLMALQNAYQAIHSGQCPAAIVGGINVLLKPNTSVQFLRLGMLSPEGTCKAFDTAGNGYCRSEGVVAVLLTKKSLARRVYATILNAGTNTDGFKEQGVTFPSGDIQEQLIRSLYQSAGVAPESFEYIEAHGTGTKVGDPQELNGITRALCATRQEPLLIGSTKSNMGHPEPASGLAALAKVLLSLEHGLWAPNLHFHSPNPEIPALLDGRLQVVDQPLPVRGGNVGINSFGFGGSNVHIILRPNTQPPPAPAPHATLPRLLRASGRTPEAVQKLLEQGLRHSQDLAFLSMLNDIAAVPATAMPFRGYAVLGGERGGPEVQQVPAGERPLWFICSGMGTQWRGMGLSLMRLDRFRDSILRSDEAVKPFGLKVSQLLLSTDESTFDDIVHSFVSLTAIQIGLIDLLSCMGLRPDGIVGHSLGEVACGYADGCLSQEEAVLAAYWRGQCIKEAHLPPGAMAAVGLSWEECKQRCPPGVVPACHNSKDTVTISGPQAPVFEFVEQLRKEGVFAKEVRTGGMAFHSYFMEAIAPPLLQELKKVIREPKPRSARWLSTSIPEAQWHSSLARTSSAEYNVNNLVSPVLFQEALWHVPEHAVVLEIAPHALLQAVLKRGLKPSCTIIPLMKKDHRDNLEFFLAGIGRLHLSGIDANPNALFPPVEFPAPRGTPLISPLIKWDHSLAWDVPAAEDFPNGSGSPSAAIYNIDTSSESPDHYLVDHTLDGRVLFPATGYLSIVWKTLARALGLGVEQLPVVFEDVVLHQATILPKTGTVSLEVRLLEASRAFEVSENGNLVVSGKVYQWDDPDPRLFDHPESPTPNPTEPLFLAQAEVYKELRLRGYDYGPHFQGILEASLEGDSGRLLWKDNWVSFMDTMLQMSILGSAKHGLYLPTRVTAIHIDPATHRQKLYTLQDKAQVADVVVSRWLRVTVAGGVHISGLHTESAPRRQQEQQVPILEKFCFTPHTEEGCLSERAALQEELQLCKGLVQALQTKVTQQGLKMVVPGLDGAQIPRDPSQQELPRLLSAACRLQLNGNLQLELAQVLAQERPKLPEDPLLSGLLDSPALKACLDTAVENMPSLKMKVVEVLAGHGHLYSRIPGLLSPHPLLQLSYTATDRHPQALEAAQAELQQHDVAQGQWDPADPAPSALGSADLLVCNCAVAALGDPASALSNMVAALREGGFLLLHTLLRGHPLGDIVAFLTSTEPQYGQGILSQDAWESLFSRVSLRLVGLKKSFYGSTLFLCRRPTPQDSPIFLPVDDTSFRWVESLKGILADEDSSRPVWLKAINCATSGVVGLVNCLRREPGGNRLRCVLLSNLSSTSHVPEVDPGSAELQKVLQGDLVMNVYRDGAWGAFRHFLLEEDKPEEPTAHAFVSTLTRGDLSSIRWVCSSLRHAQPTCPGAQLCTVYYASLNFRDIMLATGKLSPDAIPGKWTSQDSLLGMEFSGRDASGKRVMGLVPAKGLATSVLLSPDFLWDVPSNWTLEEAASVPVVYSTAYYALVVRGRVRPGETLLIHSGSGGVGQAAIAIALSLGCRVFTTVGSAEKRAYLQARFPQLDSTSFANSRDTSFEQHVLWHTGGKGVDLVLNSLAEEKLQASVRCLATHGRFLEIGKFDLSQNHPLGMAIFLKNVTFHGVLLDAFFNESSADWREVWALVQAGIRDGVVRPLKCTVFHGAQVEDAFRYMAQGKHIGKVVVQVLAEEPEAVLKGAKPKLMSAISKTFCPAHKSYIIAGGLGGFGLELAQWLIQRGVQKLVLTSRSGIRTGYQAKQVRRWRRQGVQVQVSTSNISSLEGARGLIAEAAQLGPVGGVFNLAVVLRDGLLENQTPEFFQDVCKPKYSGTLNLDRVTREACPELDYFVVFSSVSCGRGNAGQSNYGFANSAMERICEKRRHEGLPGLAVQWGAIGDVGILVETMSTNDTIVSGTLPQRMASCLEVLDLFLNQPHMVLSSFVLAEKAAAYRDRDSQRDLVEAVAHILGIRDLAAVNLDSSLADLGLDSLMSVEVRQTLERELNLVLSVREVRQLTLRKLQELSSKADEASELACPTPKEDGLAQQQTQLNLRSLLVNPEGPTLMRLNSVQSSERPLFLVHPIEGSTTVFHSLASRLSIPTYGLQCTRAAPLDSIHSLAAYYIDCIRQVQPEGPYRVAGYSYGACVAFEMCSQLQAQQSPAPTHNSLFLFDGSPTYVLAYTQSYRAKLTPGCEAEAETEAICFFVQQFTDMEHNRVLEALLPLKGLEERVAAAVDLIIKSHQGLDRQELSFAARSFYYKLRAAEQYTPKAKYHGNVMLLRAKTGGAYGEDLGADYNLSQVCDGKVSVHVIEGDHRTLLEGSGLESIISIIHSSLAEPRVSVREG
Mot1-301 SUMO: blocks SUMOylation pathway, rescuing yeast Mot1-301 growth; 1% of 320,000 active; S. cerevisiae Mot1-301 growth rescue, ATP luminescence, 38.5C; percent above DMSO median, 100 means doubled; AID 2716; growth rescue, % at 18.8 µM;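 active = every valid replicate shows activation above 250% relative to neutral control wells; inactive = the rest, any valid replicate at or below 250%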;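 also: OY570 slx delta 5 strain wells were the positive control but not used for scaling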
Calb FLC: affects C. albicans growth with fluconazole; 0.57% of 300,000 active; growth inhibition, % (test concentration not listed); C. albicans CaCi-2 (fluconazole-resistant clinical isolate) + fluconazole, Alamar Blue growth, 48 h;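 active = growth inhibition above about 58% in most replicates, limit read from the data, passing the limit was not always enough; inconclusive = exactly half the replicates above a set limit; inactive = most replicates below a set limit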;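 also: all wells also contain fluconazole at 8 µg/ml as a sub-toxic cotreatment; 0% = median of DMSO wells and 100% = median of geldanamycin control wells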
NadD inh: inhibitors of Staphylococcus aureus NadD; inhibition, % at 20 µM; 0.78% of 360,000 active; purified NadD enzyme, colorimetric absorbance read-out; in the data active = inhibition above about 26%
ATG4B inhibitor: inhibitors of human ATG4B cysteine protease. AID 504462. Q9Y4P1. 0.51% of 340,000 active. ATG4B cleavage of LC3-PLA2, NBD-HPC fluorescence, 1 h. inhibition, % at 8.33 µM; in the data active = inhibition above about 40%
NadD inh conf: confirmation of Staphylococcus aureus NadD inhibitors | inhibition, % at 20 µM | 13% of 2,000 active | shares compounds with NadD inh | purified S. aureus NadD, colorimetric enzyme assay; in the data active = inhibition mostly above about 42%, no sharp cut-off; inactive = mostly below about 42%
Active calls of the source: *; u = inconclusive; x = no result given.

SMILES	FAS TE block	Mot1-301 SUMO	Calb FLC	NadD inh	ATG4B inhibitor	NadD inh conf
CCCCN(C=O)c1c(CC)nc2c(OCc3ccc(C(F)(F)F)cc3)cccn12	29	x	x	9	x	x
O=C(C1=C[C@@H]2[C@H]3C(=O)N(c4ccc(Cl)cc4)C(=O)[C@H]3[C@@H](C(=O)c3ccc(Cl)cc3)N2C=C1)c1ccccc1	24	x	u	43*	19	0
COC(C[C@@H](O)[C@@H](C)[C@@H](O)COCc1ccccc1)OC	-6	x	1	0	15	x
CC1(c2cccc(Br)c2)NC(=O)N(CC(=O)N2CCc3ccccc32)C1=O (stereo not given)	17	x	x	-8	-7	x
O=c1[nH]c(C2CCN(S(=O)(=O)/C=C/c3ccccc3)CC2)nc2c1nnn2Cc1ccc(F)cc1	15	4	4	35*	-15	35
Cc1cc(C)nc(NC(=NCCc2c[nH]c3ccccc23)NC(=O)Nc2ccc(Cl)c(Cl)c2)n1	40	x	-6	38*	-1	3
O=C(/C=C/c1ccco1)Nc1ccc(-c2nc3ccccc3[nH]2)cc1	-3	-12	22	34*	7	3
CC(C)(C)[C@@H]1CCC(=O)N(CC[C@H](N=[N+]=[N-])c2ccccc2)CC1	12	-15	7	-1	-2	x
Cc1ccc(-c2cc(C(=O)N/N=C/c3ccc([N+](=O)[O-])o3)c3ccccc3n2)o1	4	-26	2	32*	-17	8
O=C(N/N=C/c1ccc(F)cc1)c1cc(-c2ccco2)nc2ccccc12	0	-23	4	45*	15	81*
O=[N+]([O-])c1ccc(/C=N/Nc2nc(N3CCCCCC3)nc(N3CCCCCC3)n2)o1	-5	-18	47	65*	22	18
COc1cc(/C=C2\SC(=O)N(c3cccc(Cl)c3)C2=O)cc([N+](=O)[O-])c1O	35	x	x	26*	3	-1
Cc1ccc(NC(=O)CC2OC(=O)c3ccccc32)cc1S(=O)(=O)N1CCCCCC1 (stereo not given)	13	-6	x	-5	5	x
O=c1[nH]c(C2CCN(S(=O)(=O)c3ccc4c(c3)OCCO4)CC2)nc2c1nnn2Cc1ccccc1F	18	0	-7	34*	-15	27
CC(C)c1cccc(-c2ccc3c(c2)S(=O)(=O)c2cccc(C(=O)NCc4ccco4)c2C3=O)c1	6	7	x	34*	12	42
O=C(CN1CCN(S(=O)(=O)c2ccccc2)CC1)Nc1ccc([N+](=O)[O-])cc1	7	-11	6	0	-13	x
O=C(N/N=C/c1ccc([N+](=O)[O-])o1)c1cc(-c2ccc(-c3ccccc3)cc2)nc2ccccc12	12	-10	-14	70*	5	10
O=c1[nH][nH]c2c1[C@H](c1ccc(F)cc1)O[C@H](C1CCCCC1)C2	-50	x	x	1	x	x
O=C(COC(=O)Cc1ccsc1)Nc1ccc(Cl)cc1F	2	13	x	-3	5	x
Clc1cccc(Cc2c(-c3cccc(Br)c3)nc3ccc(Br)cn23)c1	20	x	x	30*	x	44
N#C/C(=C\c1ccc(-c2ccc([N+](=O)[O-])cc2)o1)C(=O)Nc1nc(-c2cccs2)cs1	7	-38	-10	40*	6	4
Cc1ccc(C2C(C=Nc3c(C)n(C)n(-c4ccccc4)c3=O)=C(c3ccccc3)Oc3ccccc32)cc1 (stereo not given)	24	-24	-8	38*	0	11
O=c1[nH]c(-c2ccccn2)nc2ccccc12	-4	-33	1	-6	5	x
Cc1cccc(N2CC(C(=O)Nc3nnc(SCC(=O)Nc4cc(C)on4)s3)CC2=O)c1 (stereo not given)	0	-1	-18	74*	1	0
Cc1ccc(C)c(Cn2nnc3c(=O)[nH]c(C4CCN(S(=O)(=O)c5ccc(S(=O)(=O)N(C)C)cc5)CC4)nc32)c1	17	310	-1	46*	-5	9
SMILES	FAS TE block	Mot1-301 SUMO	Calb FLC	NadD inh	ATG4B inhibitor	NadD inh conf
N#C/C(=C/c1ccc(F)cc1)c1nnc(NC(=O)c2ccccc2)s1	-6	-17	0	36*	-7	4
COc1ccc(C(=O)c2[nH]c(N)c(C(=O)NCCc3c[nH]c4ccccc34)c2-c2ccc(Br)cc2)cc1	20	x	x	44*	x	29
COc1ccc(C2=NN(C(C#N)c3ccc(OC)cc3)C(c3ccccc3)C2)cc1 (stereo not given)	35	4	-14	-7	4	x
C#CCOCCOCCOCCNc1nc(N2CCN(C(=O)[C@H](CCCCN)n3cc([C@@H](N)CO)nn3)CC2)nc(N2CCN(C(=O)[C@H](CCCCN)n3cc([C@@H](N)CC(C)C)nn3)CC2)n1	-11	-13	x	-3	9	x
COc1ccc(NC(=O)C2CC(=O)N/C(=N/N=C/c3ccccc3)S2)cc1 (stereo not given)	3	6	-3	-4	6	x
CCC(C)n1c(NC(=O)c2ccccc2)c(C#N)c2nc3ccccc3nc21 (stereo not given)	18	4	0	41*	31	31
CCOC(=O)Cc1csc(NC(=O)c2sc3nc4c(C)cc(C)cc4cc3c2N)n1	-9	0	-2	40*	-14	2
O=C(OCC(=O)N1CCc2ccccc21)c1c2c(nc3ccccc13)CCCC2	36	1	2	18	-21	x
C/C(=N/NC(=O)c1cccc(C)c1)c1c(O)cc(C)oc1=O	0	-13	-14	-2	0	x
O=c1[nH]c2cc3ccccc3cc2nc1-c1nnnn1Cc1ccccc1	-1	x	x	13	x	x
COc1cccc(C(=O)Oc2cc3c4c(c2)C(C)=CC(C)(C)N4C(=O)C3=O)c1	12	-26	3	9	8	x
COc1ccc(Cc2c(C3CCCCC3)nc3c(Cl)cc(C(F)(F)F)cn23)c(C)c1	-2	x	x	31*	x	13
Cc1cc(NC(=O)CSc2nc3c(sc4ccccc43)c(=O)n2CCc2ccccc2)n[nH]1	-7	5	-6	34*	-3	2
COC(=O)CCCC1=CC2=CC(=O)C(C)(OC(=O)CCc3ccccc3)C(=O)C2=CO1 (stereo not given)	0	-3	21	41*	24	72*
O=C(/C=C/c1ccco1)Oc1cc(Br)cc(/C=N/NC(=O)c2ccccc2O)c1	12	182	90*	38*	27	36
COC(=O)[C@@]12CCCCN1[C@H](c1ccc(-c3ccc(OC)cc3)cc1)[C@@H]1C(=O)N(C)C(=O)[C@@H]12	50	-17	-1	4	-11	x
CCN(CC)C(=S)Sc1c(-c2ccccc2)c2cc(Cl)ccc2[nH]c1=O	12	x	-21	39*	-7	0
COc1ccc(NC(=O)c2ccco2)cc1NC(=O)c1ccco1	-4	60	-7	-1	0	x
O=c1cc2c(nn1Cc1ccccc1)-c1ccccc1CC2	-4	-3	16	-7	7	x
Cc1ccc(NS(=O)(=O)c2cccc3cccnc23)cc1Cl	15	-7	-8	-2	-10	x
